PubChem BioAssay AID717 (Columbia University Molecular Screening Center, 2007)
Among all 91,000 compounds or so, about 40 (0.04%) were called active. No stated cut-off is given here; in the data, active means activation above about 37%; inactive means the rest. These entries were drawn from the full list.

These compounds were tested against Bifunctional epoxide hydrolase 2 (Homo sapiens) (UniProt P34913) (assay: soluble epoxide hydrolase activators, primary screen, biochemical, human sEH (AID 717)). Details: purified human sEH enzymatic activity, activator screen; at 2 µM; active compounds read high.
Bifunctional epoxide hydrolase 2 (Homo sapiens), sequence (P34913 whole entry, looked up): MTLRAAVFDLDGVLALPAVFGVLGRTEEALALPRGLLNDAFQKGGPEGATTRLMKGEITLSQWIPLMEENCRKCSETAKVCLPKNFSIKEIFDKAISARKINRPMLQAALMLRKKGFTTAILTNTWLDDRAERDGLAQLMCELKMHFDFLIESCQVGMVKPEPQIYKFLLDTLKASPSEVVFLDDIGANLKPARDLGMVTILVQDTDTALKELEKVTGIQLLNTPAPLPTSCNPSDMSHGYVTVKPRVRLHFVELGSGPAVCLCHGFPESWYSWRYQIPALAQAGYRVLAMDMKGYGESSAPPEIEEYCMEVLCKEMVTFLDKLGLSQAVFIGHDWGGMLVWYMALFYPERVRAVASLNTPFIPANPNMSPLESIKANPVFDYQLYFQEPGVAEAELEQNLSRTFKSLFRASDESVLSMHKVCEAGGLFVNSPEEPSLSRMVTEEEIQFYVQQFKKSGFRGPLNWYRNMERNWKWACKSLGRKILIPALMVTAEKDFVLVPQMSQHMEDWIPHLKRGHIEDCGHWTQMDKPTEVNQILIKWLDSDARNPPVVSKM

activation, inactive:
CCC(=O)NC(NCC1CCCO1)C(Cl)(Cl)Cl (centres undefined) 2.5%
O=C(CCc1ccc(S(=O)(=O)N2CCOCC2)cc1)Nc1ccc2ccccc2c1 -20.5%
O=C(CCCOc1ccccc1)NCc1ccco1 -2.8%
COc1ccc(C(=O)N2CCc3cc(OC)c(OC)cc3C2c2cccc([N+](=O)[O-])c2)cc1 (centres undefined) 2.1%
Cc1cc(-c2cccs2)nc(-n2cccc2)n1 -0.3%
CCN(CC)CCNc1ccc(Cl)cc1[N+](=O)[O-] -8.3%
Cc1ccccc1NC(=O)C(C)c1ccc(-c2ccccc2)c(F)c1 (centres undefined) -9.7%
CCOc1ccc(Nc2nc(Cc3nnc(SCC(=O)NC4CCCC4)n3C)cs2)cc1 -12.4%
C=CCn1c(Cn2nnc3ccccc32)nnc1SCC(=O)N/N=C/c1cc(Br)cc(OC)c1O -14.1%
CC12c3ccccc3C(c3ccccc31)C1C(=O)N(Cc3cccnc3)C(=O)C12 (centres undefined) -9.7%
CNS(=O)(=O)c1cnccc1N1CCN(c2cccc(C)c2)CC1 -13.7%
COc1ccc(Cl)cc1NC(=O)CN(C)C(=O)CNC(=O)C12CC3CC(CC(C3)C1)C2 -13.2%
Cc1ccccc1C(=O)N1CCC(C(=O)Nc2ccc(S(=O)(=O)N(C)C(C)C)cc2)CC1 -83.3%
Nc1c(-c2ccc(F)cc2)cnc2ncnn12 -1.1%
COC(=O)c1ccc(C(=O)OC)c(NC(=S)N2CCCCC2)c1 1.5%
O=C(CSc1nc2ccccc2o1)N1c2ccccc2Sc2ccc(Cl)cc21 6.7%
Cc1ccccc1OCc1nnc(SCC(=O)N2c3ccccc3Sc3ccc(Cl)cc32)o1 1%
COc1ccc(CCNC(=O)COC(=O)c2ccc[nH]c2=O)cc1 3.2%
CC1CC(C)CN(C/C=C/c2ccccc2[N+](=O)[O-])C1 (centres undefined) -2.6%
O=C(CSCc1ccc([N+](=O)[O-])cc1)NCCSCc1ccccc1 -17.4%
O=C1c2ccccc2C(=O)c2c1cccc2N1CCN(Cc2ccccc2)CC1 33.6%
O=S(=O)(c1ccc(F)cc1)n1ccc(-c2cnc(-c3ccccc3)s2)n1 8.1%
O=c1[nH]n(-c2cccc(Cl)c2)c2ncccc12 0.8%
CC(=O)Nc1ccccc1C(=O)C(=O)Nc1ccc(F)cc1 21.4%
Cc1noc(C)c1C(=O)N(CC(=O)NC1CCCC1)Cc1ccccc1F 5.6%
COc1cccc(NC(=O)C2c3cc(OC)c(OC)cc3C(=O)N(C)C2c2cccnc2)c1 (centres undefined) 4.9%
Cc1cccc(-n2cnc(C(=O)Nc3cccnc3)c2)n1 7.2%
CC(C)C(NS(=O)(=O)c1cccs1)C(=O)Nc1nc(C(C)(C)C)cs1 (centres undefined) -6%
c1ccc2c(C[n+]3csc4ccccc43)cccc2c1 12.2%
c1ccc(-c2ccnc3nc(-n4cccc4)nn23)cc1 3.1%
COc1cccc(/C=N/NC(=O)C(=O)N2CCCC2)c1 7.2%
CC(C)CC(=O)N1CCC(O)(CS(=O)(=O)Cc2ccccc2)CC1 0.4%
NC(=O)COc1ccc(/C=N/NC(=O)C2CCCN2S(=O)(=O)c2ccc(Cl)cc2)cc1 (centres undefined) -1.2%
O=C(O)COc1ccc(-c2nccc(-c3cccs3)n2)cc1 -9.3%
O=C(CSc1ncnc2c1cnn2CCc1ccccc1)Nc1ccc(F)cc1 -20.6%
CN(C)/C=C(\C#N)C(=O)c1cccnc1Oc1ccc(F)cc1F -10.7%
Cc1ccc2c(c1)-c1c(ssc1=S)C(C)(C)N2C(=O)CN1C(=O)c2ccccc2C1=O 25.4%
Cn1nc([N+](=O)[O-])nc1Sc1ccc(C(C)(C)C)cc1 -5.2%
Cc1sc(NC(=S)NC(=O)c2cccs2)nc1-c1ccc(CC(C)C)cc1 17.5%
Cc1ccc(C)c(NC(=O)C2Cc3ccccc3CN2C(=O)OCc2ccccc2)c1 (centres undefined) 7.9%
COC(=O)c1c(-c2cccs2)csc1NC(=O)CSc1ncnc2sc(C)c(C)c12 -7%
Cc1cc([N+](=O)[O-])ccc1NCc1cccc([N+](=O)[O-])c1 2.8%
O=S(=O)(/N=C(/Nc1ccccn1)c1ccccc1)c1ccc(Cl)cc1 -19.7%
N/C(=N\OC(=O)c1cc(-c2ccccc2)nc2ccccc12)c1ccncc1 3%
Cc1cc2cc3c(N)[nH]nc3nc2cc1C -5.4%
O=C(/C=C/c1cccs1)c1cc(Cl)ccc1OC(=O)N1CCOCC1 7.4%
O=C(O)c1ccccc1NC(=S)NC(NC(=O)c1ccccc1[N+](=O)[O-])C(Cl)(Cl)Cl (centres undefined) -9.3%
Cc1c(Br)c([N+](=O)[O-])nn1C(C)C(=O)Nc1nccs1 (centres undefined) 6.6%
CN(C)/C=C/C(=O)c1ccccc1F -11.3%
COC(=O)CN(C(=S)Nc1ccc(Cl)cc1)C1CC(=O)N(c2ccc(OC)cc2)C1=O (centres undefined) -11.8%
Cc1ccc(-c2nnc(C)c(N3CC(C)OC(C)C3)n2)cc1 (centres undefined) -0.3%
COc1ccc(-c2c(C(C)=O)c(C)nc3sc4c(=O)n(-c5ccc(C)cc5)nnc4c23)cc1 -1.9%
O=C(ON=C1CCN(S(=O)(=O)c2ccccc2)CC1)c1ccc(Cl)cc1 0.1%
N#C/C(=C(/O)Cc1cccc2ccccc12)c1nc2ccccc2s1 13.6%
NS(=O)(=O)c1ccc(Nc2nc(-c3ccccc3)cs2)cc1 -4.9%
CS(=O)(=O)N(CC(=O)Nc1ccc(F)cc1F)c1cccc([N+](=O)[O-])c1 -2.8%
O=C(Nc1cc(C(F)(F)F)ccc1Cl)c1cc2nc3c(c(C(F)(F)F)n2n1)CCCC3 -7.1%
COc1ccc(/C=C2\CCCC3C2=NN(C(=O)c2scnc2C)C3c2ccc(OC)cc2)cc1 (centres undefined) 12.7%
O=C(c1ccccc1)C(Cn1cncn1)C(Sc1ccccc1)c1ccccc1 (centres undefined) 3.9%
Cc1nc(SCC(=O)N2CC(=O)Nc3ccccc32)c2c(C)c(C)sc2n1 -1.1%
COc1ccc(Cc2nnc(SCC(=O)c3cccc([N+](=O)[O-])c3)n2C)cc1 16.7%
O=C(Nc1ccc2c(c1)OCCO2)c1ccc(Cl)c(S(=O)(=O)N2CCCCC2)c1 -77.7%
CCCCNC(=O)C(=O)c1ccccc1NC(C)=O -0.9%
CC(C)(CCl)C(=O)Nc1ccc(Sc2ccc(F)cc2)cc1 -29.2%
O=C(CCNS(=O)(=O)c1ccccc1C(F)(F)F)NCc1ccc2c(c1)OCO2 3.4%
COCCCNCC(=O)Nc1sc(C)c(C)c1C(=O)OC -1%
Cc1ccc(CNC(=O)C2CC(c3ccccc3[N+](=O)[O-])=NO2)o1 (centres undefined) 1.1%
Cc1c(NC(=O)CCCOc2ccccc2)cccc1[N+](=O)[O-] -9.6%
CCC(C)n1c(-c2cc(OC)c(OC)c(OC)c2)nc2nc3ccccc3nc21 (centres undefined) 0.8%
COc1cc(C(=S)N2CCOCC2)cc(OC)c1OC(=O)c1cc([N+](=O)[O-])c(C)c([N+](=O)[O-])c1 -3.8%
COc1ccc(/C=C(/NC(=O)c2ccc(C)cc2)c2nc3ccccc3[nH]2)cc1OC 4.1%
O=C(O)c1ccccc1-c1ccccc1C(=O)Nc1cccc2ccccc12 6.9%
O=C(Nc1nnc(CCOCCOCCc2nnc(NC(=O)c3ccco3)s2)s1)c1ccco1 -12%
CCn1c(SCc2ccc(C)cc2)nnc1-c1nn(-c2ccccc2)ccc1=O 17.2%
CC(Oc1ccc(F)cc1F)C(=O)/C=C/N(C)C (centres undefined) 0.5%
CCOC(=O)C1=C(C)Nc2sc(C(=O)c3ccc(Br)cc3)c(N)c2C1c1ccc(C(=O)OC)cc1 (centres undefined) -3.6%
Cc1cc([N+](=O)[O-])c(NC2CCCCC2)c([N+](=O)[O-])c1 3.5%
O=C(NCCc1ccccn1)c1cc(C(=O)C2CCCCC2)c[nH]1 9.3%
CC(C)c1cc(C(N)=O)c(NC(=O)c2cccc(COc3ccc(Br)cc3)c2)s1 -3.7%
Cc1ccc(NC(=S)NC2CCCC2)cc1 -29.3%
COC(=O)c1ccccc1OCC(=O)N1CCN(c2ccc(Cl)cc2)CC1 -44.9%
C=CCNc1cnn(-c2ccc(C)cc2)c(=O)c1Cl 0.5%
CCc1cccc2c(C=C(C#N)C#N)cn(CC(=O)N3CCCCC3)c12 5%
COCCCn1c(SCc2cccc(OC)c2)nc2cc(OC)c(OC)cc2c1=N -5.2%
C=CCNC(=O)c1sc(SC)cc1-c1ccc(Cl)cc1 14.9%
O=C(O)/C=C/C(=O)Nc1ccc(F)cc1F 6.8%
C/C(=N\NS(=O)(=O)c1cccc([N+](=O)[O-])c1)c1cc2ccccc2o1 -6%
COc1cccc(/C=N/NC(=O)c2cccc([N+](=O)[O-])c2)c1OS(=O)(=O)c1ccc(C)cc1 -13.5%
CCC(=O)OCc1c(C(F)(F)F)nn(C)c1Oc1cccc(C(F)(F)F)c1 -5.9%
Cc1nn(CC(=O)Nc2nc3ccccc3s2)c(C)c1[N+](=O)[O-] 8%
O=C(Cn1cncn1)N/N=C/c1c2ccccc2cc2ccccc12 -1.1%
CONC(=O)c1cc(OCC(F)(F)F)ccc1OCC(F)(F)F -7.2%
CC(=O)NS(=O)(=O)c1ccc(NC(=O)/C=C/c2ccccc2Cl)cc1 -14.4%
Cc1ccc(N2CCN(/N=C/c3cccs3)CC2)cc1 1.6%
CC(C)(C)NC(=O)NC(=O)COC(=O)CCC1CCCCC1 -0.5%
Cc1cc2c(cc1C)N(C(=O)CN1C(=O)c3ccccc3C1=O)C(C)(C)c1ssc(=S)c1-2 18.1%
O=C(NCc1cccnc1)c1cccnc1Sc1ccc(Cl)cc1 17.3%
N/C(=N\OC(=O)CCc1ccccc1)c1ccc(Cl)cc1 10.5%
CC1CCN(C(NC(=O)c2ccco2)C(=O)c2ccccc2)CC1 (centres undefined) -0.4%
CCCCCCCCOC1OC(CO)C(O)C(O)C1NC(C)=O (centres undefined) -6.6%
O=C(CSc1ccccc1)Nc1ccc(NC(=O)c2ccco2)cc1 -17.6%
CC(=O)c1cnn(-c2cc(Oc3ccc(F)cc3)ncn2)c1C 7.1%
O=C(NCCCCCCCCCNC(=O)C(F)(F)F)C(F)(F)F -6.7%
O=C(Nc1ccn(Cc2ccccc2F)n1)c1ccc(COc2ccc(Cl)cc2Cl)o1 -1.7%
